Screens as filed in PubChem BioAssay.
PG9 Ab binder: small molecules binding HIV-1 gp120 antibody PG9. inhibition, % at 6.7 µM. 360,000 compounds, 0.43% hits. AID 624416. TR-FRET gp120-PG9 antibody binding; in the data active means inhibition above about 8.5%
AI-2 QS mod: modulators of Vibrio harveyi AI-2 quorum sensing system | Vibrio harveyi JMH597 AI-2 luminescence/OD600 ratio, 9 h; hits give low values; strain lacks LuxN and CqsS sensors; 0 = neutral-control median | activity change, % at 7.5 µM | 300,000 compounds, 0.4% hits | AID 2094; in the data active means activity change below about -75%, passing the limit was not always enough;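 further: luminescence divided by OD600 gain over 9 h not by final OD600 alone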
SMARCA2 activ: SMARCA2 function activation, primary screen; activation, % at 9.1 µM; 370,000 compounds, 1% hits; MG213 cells, MMTV-luciferase reporter, dexamethasone, overnight; in the data active means activation above about 7.8%;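 further: 0% = vehicle wells and 100% = reference activator wells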
HSP90 refold inh: HSP90 refolding inhibition in rabbit reticulocyte lysate; luciferase refolding luminescence, 3 h; inhibition, % at 5.6 µM; 290,000 compounds, 0.91% hits;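 active means inhibition above the screen-wide mean plus 3 SD, computed separately per campaign, cut at about 16% in these data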;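 further: 0% = DMSO wells and 100% = 60 µM geldanamycin wells; inhibitors lower the luminescence because luciferase stays unfolded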
HSF1 inh: HSF1 inhibition; NIH3T3-HGL HSE-luciferase, MG132-induced, luminescence 8 h; hits give low values; activity change, negative = inhibition, % at 7.5 µM (by protocol); 300,000 compounds, 0.77% hits; AID 2098;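 active means more than half of replicate wells show activity change below -50%, luminescence cut by over half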;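 further: luciferase reports HSF-1 transcriptional activity via heat shock element; 0% = median of DMSO wells and -100% = zero luminescence signal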
GAA850 FXN act: increases GAA850 frataxin promoter reporter activity | 360,000 compounds, 0.56% hits | activation, % at 6 µM | HEK293 lucGAA850 FXN promoter luciferase reporter, 24 h; percent of 10 µM SAHA response | AID 540364;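 active means activation above the average of all compounds screened plus 3 SD, cutoff fixed separately per campaign, cut at about 7.5% in these data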;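 further: 0% = DMSO wells and 100% = 10 µM SAHA wells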
PG9 binder conf: confirmation of small molecules binding HIV-1 gp120 antibody PG9 | 1,500 compounds, 90% hits | shares compounds with PG9 Ab binder | inhibition, % at 6.7 µM | TR-FRET PG9 antibody binding, biochemical; in the data active means inhibition above about 9%
PGV04 Ab binding: binds control antibody PGV04 in PG9 binder counter-screen | 1,500 compounds, 95% hits | shares compounds with PG9 Ab binder | inhibition, % at 6.7 µM | TR-FRET PGV04 antibody-gp120 binding, biochemical | AID 651604; in the data active means inhibition above about 9.5%
An asterisk follows results filed as active; · = no result shown; ! = a repeat was not active. Shown are actives, neighbours in structure and some others; about 3.4% of the full set was active somewhere.

SMILES | PG9 Ab binder | AI-2 QS mod | SMARCA2 activ | HSP90 refold inh | HSF1 inh | GAA850 FXN act | PG9 binder conf | PGV04 Ab binding
CC(Sc1cnc2ccccc2n1)C(=O)O (configuration not stated) | 13* | 14 | -2 | 0 | -8 | 1 | 18* | 23*
Cc1cccc(C)c1NC(=O)Cn1nc(-c2ccc(Cl)s2)ccc1=O | 11* | 7 | -1 | -3 | -2 | 3 | 7 | 9
COc1ccc(OC)c(Nc2nc(-c3ccccc3O)nc3ccccc23)c1 | 50* | 29 | 3 | 3 | -2 | 0 | 51* | 75*
C=CCn1c(=NC(=O)C2CCCCC2)sc2cc(NC(C)=O)ccc21 | 2 | -2 | 6 | 1 | -6 | 1 | · | ·
Cc1onc(-c2c(F)cccc2Cl)c1C(=O)Nc1nnc(C(F)(F)F)s1 | 24* | -6 | -3 | -4 | -4 | 1 | 30* | 42*
O=C(O)/C=C/c1cnc2ccccc2n1 | 0 | 21 | -1 | 4 | -8 | 2 | · | ·
Cn1c(-c2ccccc2)cnc1SCC(=O)N1CCCc2ccccc21 | 3 | -2 | -2 | 1 | 17 | 2 | · | ·
C=CCNc1cccc2c1S(=O)(=O)N[C@@H](Cc1ccccc1)CO2 | -3 | · | -3 | · | · | · | · | ·
CCOc1cc(/C=C2\C(=O)N(c3ccc(C(N)=O)cc3)N=C2C)ccc1OC(=O)c1cccs1 | · | -9 | · | 7 | 0 | 0 | · | ·
O=c1c2cc3c(nc2[nH]c(=S)n1-c1ccccc1)CCCC3 | 22* | 11 | 0 | -4 | 6 | 1 | 31* | 34*
COCCCN1C(=O)c2ccc(C(=O)Nc3cccc(OC)c3)cc2C1=O | -2 | 0 | -2 | -4 | 7 | 0 | · | ·
COc1ccc2c(C)cc(SCC(=O)Nc3ncc(Cl)cc3Cl)nc2c1 | 14* | 3 | -4 | 0 | -11 | 2 | 37* | 53*
NS(=O)(=O)c1ccc(CCNC(=O)c2cc(-c3ccccn3)nc3ccc(Br)cc23)cc1 | 17* | 1 | 4 | -2 | 8 | -2 | 31* | 63*
Nc1ccc(-c2nc3ccc(-c4nc5ccccc5o4)cc3[nH]2)cc1 | 10* | 0 | 4 | 4 | 10 | 0 | 10* | 20*
COc1ccc2oc(=N)c(C(=O)Nc3ccccc3)cc2c1 | 18* | · | 4 | -2 | · | 3 | 6 | 9.2*
Cc1cccc(NC(=O)CNC(=O)c2sc3ccccc3c2Cl)n1 | 12* | 0 | 4 | · | 6 | 4 | 4 | 41*
c1ccc(-c2nnc(Cn3c4ccccc4c4nc5ccccc5nc43)o2)cc1 | 1 | · | -1 | -3 | · | -2 | · | ·
CC(=O)OC[C@H]1O[C@H](C#Cc2ccc(C(C)(C)C)cc2)C=C[C@H]1OC(=O)Nc1ccccc1 | -3 | · | -8 | · | · | · | · | ·
COc1ccccc1C(=O)Nc1nnc(S(=O)(=O)N2CCCCC2)s1 | 36* | 36 | -4 | -5 | 5 | 1 | 35* | 42*
Cc1ccccc1S(=O)(=O)N(C)C[C@@H]1OCc2cn(nn2)CCCC(=O)N([C@@H](C)CO)C[C@H]1C | 0 | · | -3 | · | · | · | · | ·
COc1ccccc1N=Cc1nc(-c2ccccc2)oc1OC(C)=O | 1 | 10 | -9 | 1 | -19 | 0 | · | ·
O=C(CCCCC(=O)Nc1ccc(F)cc1)Nc1ccc(F)cc1 | -2 | -15 | 5 | 3 | 11 | 0 | · | ·
CCC(C)N(C(=O)Cn1nc(Cc2ccncc2)c2ccccc2c1=O)C(C)CC (configuration not stated) | · | · | -5 | · | · | · | · | ·
COC(=O)C1=C(C)N(Cc2ccc(Br)cc2)C(=S)NC1c1cccc(F)c1 (configuration not stated) | 0 | · | -6 | · | · | · | · | ·
CC(C)CC(=O)c1c(O)cc(O)c2c1OC1=C(C(=O)C(C)(C)C(=O)C1(C)C)C2CC(C)C (configuration not stated) | -1 | · | -6 | · | · | · | · | ·
SMILES | PG9 Ab binder | AI-2 QS mod | SMARCA2 activ | HSP90 refold inh | HSF1 inh | GAA850 FXN act | PG9 binder conf | PGV04 Ab binding
Cc1sc2nc(SCC(=O)NCc3ccco3)[nH]c(=O)c2c1C | 28* | · | -4 | -1 | · | 3 | 29* | 42*
Cc1cccc(C(=O)Nc2c(-c3ccccc3)nc3ncccn23)c1 | · | · | -1 | · | · | · | · | ·
O=C(C[C@H]1CC[C@@H](NC(=O)Nc2ccc3c(c2)OCO3)[C@@H](CO)O1)NCc1ccccc1 | 14* | · | -2 | · | · | · | 8 | 19*
CC1=Nc2ccc(C)cc2/C1=C/c1c(N)n2oc(C)cc2nc1=O | 17*! | 16 | -4 | -2 | -6 | 1 | 20* | 43*
COc1ccc2nc(-c3ccccc3)[nH]c(=O)c2c1 | 54* | · | 3 | · | · | 4 | 68* | 77*
O=C(Cc1ccc2c(c1)OCCO2)Nc1ccc(Cl)c(S(=O)(=O)N2CCOCC2)c1 | -1 | · | -2 | · | · | -1 | · | ·
C/C(=N/Nc1ncc(Br)cn1)c1ccc(Br)cc1 | -1 | 17 | 2 | -2 | 9 | 4 | · | ·
O=S1(=O)CC2c3ccccc3CCN2CN1CCc1ccccc1 (configuration not stated) | · | · | -3 | · | · | · | · | ·
COc1cc2c(cc1NC(=O)Nc1ccc(C)cc1)oc1ccccc12 | 0 | 25 | -2 | -3 | 13 | 2 | · | ·
O=C(/C=C/c1ccccc1)Nc1cccc(C(=O)N2CCCCC2)c1 | -3 | · | 1 | · | · | 1 | · | ·
CC(=O)NC(CSc1cc(C)nc2ccc(Br)cc12)C(=O)O (configuration not stated) | 21* | 12 | 0 | 0 | -5 | 1 | 34* | 50*
Cc1cc(-n2c(C)cc(C(=O)COc3ccc(Cl)cc3C(N)=O)c2C)no1 | 11* | · | -4 | · | · | -1 | 21* | 34*
COC(=O)c1cc(Br)c(=O)n(-c2ccc(OC)cc2)c1 | 9.9* | 51 | 0 | 1 | -3 | 3 | 17* | 22*
CCc1ccc2oc(C(=O)Nc3ccc(S(N)(=O)=O)cc3)c(C)c2c1 | 10* | 23 | 1 | -1 | 1 | 3 | 15* | 21*
CC(C)c1ccc(OCCCN2CCC(C(O)(c3ccccc3)c3ccccc3)CC2)cc1 | -1 | · | -5 | · | · | · | · | ·
COc1cc(=O)oc(C=O)c1C | 0 | · | 1 | · | · | · | · | ·
O=C1C2C(CC3c4ccccc4CCN32)CN1c1ccccc1 (configuration not stated) | · | · | 1 | · | · | · | · | ·
CS(=O)(=O)c1ccc2nc(NC(=O)c3cc4ccccc4o3)sc2c1 | 9.6* | 55 | -2 | 3 | 14 | 3 | 24* | 33*
